# Measured values: PubChem BioAssay (NCI)
# About 79,000 compounds went through this panel and 15% of them were active in at least one assay; those are over-represented in the sample as a whole. A number with no mark means an inactive call. The source made the active and inactive calls. No stated cut-off is given here; in the data, active means growth inhibition above about 70%; inactive means the rest.
# Columns and labels:
# [1] = NCI Yeast Anticancer Drug Screen. Data for the rad52 strain (AID 147);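 further: 0% = growth of vehicle-treated control cultures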; conditions: S. cerevisiae rad52 mutant growth inhibition, active compounds read high
# Procedure, shortened: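 Read-out: growth inhibition versus vehicle-treated controls. Cells were a DNA repair-deficient yeast strain treated with compounds.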
# [2] = NCI Yeast Anticancer Drug Screen. Data for the wt1 strain (AID 149);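 further: 0% = growth of vehicle-treated wt1 cultures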; conditions: S. cerevisiae wt1 strain (SPY 50644) growth inhibition, active compounds read high
# Procedure, shortened: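 Compounds are added to wt1 yeast cultures. Growth is then measured. Inhibition is expressed relative to vehicle-treated controls.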
# [3] = NCI Yeast Anticancer Drug Screen. Data for the rad50EPP+ strain (AID 151);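 further: 0% = growth of vehicle-treated control cultures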; conditions: S. cerevisiae rad50 mutant strain, active compounds read high
# Procedure, shortened: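 Growth inhibition read against vehicle controls in rad50EPP+ yeast, a strain altered in DNA damage repair, after compound exposure.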
# [4] = NCI Yeast Anticancer Drug Screen. Data for the mgt1 strain (AID 153); conditions: S. cerevisiae mgt1 mutant growth inhibition, active compounds read high
# Procedure, shortened: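 mgt1 yeast grown with test compound; read-out is growth inhibition versus vehicle-treated cultures.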
# [5] = NCI Yeast Anticancer Drug Screen. Data for the rad50 strain (AID 155);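 further: 0% = growth of vehicle-only cultures of the same strain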; conditions: S. cerevisiae rad50 strain growth inhibition, active compounds read high
# Procedure, shortened: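 Inhibition values express reduced yeast growth in compound-treated cultures relative to vehicle-treated controls.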
# [6] = NCI Yeast Anticancer Drug Screen. Data for the mec2-1 strain (AID 157); conditions: S. cerevisiae mec2-1 strain, active compounds read high
# Procedure, shortened: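 Yeast mec2-1 mutant treated with compound. Readout: growth inhibition vs vehicle controls.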
# [7] = NCI Yeast Anticancer Drug Screen. Data for the rad14 strain (AID 159);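 further: 0% = growth of vehicle-treated control cultures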; conditions: S. cerevisiae rad14 strain growth inhibition, active compounds read high
# Procedure, shortened: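 A mutant yeast strain defective in DNA damage repair is treated with compound; inhibition of its growth is scored against untreated, vehicle-exposed cultures.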
# [8] = NCI Yeast Anticancer Drug Screen. Data for the sgs1 mgt1 strain (AID 161);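 further: 0% = growth of cultures given vehicle only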; conditions: S. cerevisiae sgs1 mgt1 strain, active compounds read high
# Procedure, shortened: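 Read-out: growth inhibition vs vehicle controls. Cells: mutant yeast strain deficient in DNA damage repair.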
# [9] = NCI Yeast Anticancer Drug Screen. Data for the CLN2oe strain (AID 163);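 further: 0% = growth of vehicle-only control cultures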; conditions: S. cerevisiae CLN2oe strain, active compounds read high
# Procedure, shortened: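 Read-out: yeast growth inhibition, expressed relative to vehicle-only controls. The strain bears an engineered cell-cycle alteration.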
# [10] = NCI Yeast Anticancer Drug Screen. Data for the cln2 rad14 strain (AID 165);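 further: 0% = growth equal to vehicle treated cultures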; conditions: S. cerevisiae cln2 rad14 strain, active compounds read high
# Procedure, shortened: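 cln2 rad14 yeast strain; compound exposure; growth inhibition read vs vehicle controls.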
# [11] = NCI Yeast Anticancer Drug Screen. Data for the bub3 strain (AID 167); conditions: S. cerevisiae bub3 mutant strain, active compounds read high
# Procedure, shortened: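 Steps: expose the mutant yeast strain to compound; grow alongside vehicle-treated cultures; measure growth; express inhibition against the vehicle cultures.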
# [12] = NCI Yeast Anticancer Drug Screen. Data for the mlh1 strain (AID 171);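 further: 0% = growth of vehicle-treated control cultures of the same strain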; conditions: S. cerevisiae mlh1 strain growth inhibition, active compounds read high
# Procedure, shortened: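 Read-out: growth inhibition versus vehicle controls. Strain: engineered yeast with a defined DNA repair or cell cycle defect, compound-treated.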
# [13] = NCI Yeast Anticancer Drug Screen. Data for the sgs1 strain (AID 173);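 further: 0% = growth of vehicle-only control cultures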; conditions: S. cerevisiae sgs1 mutant, active compounds read high
# Procedure, shortened: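 Read-out: yeast growth inhibition relative to vehicle controls, following compound exposure of a strain with a defined DNA repair/cell cycle alteration.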
# [14] = NCI Yeast Anticancer Drug Screen. Data for the mlh1 rad18 strain (AID 175); conditions: S. cerevisiae mlh1 rad18 strain growth inhibition, active compounds read high
# Procedure, shortened: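 Yeast w/ defined DNA-repair lesions; compound exposure; growth vs vehicle controls → % inhibition.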
# [15] = NCI Yeast Anticancer Drug Screen. Data for the rad18 strain (AID 177); conditions: S. cerevisiae rad18 mutant growth inhibition, active compounds read high
# Procedure, shortened: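 Readout: growth inhibition vs vehicle controls. Cells: genetically altered yeast strain, DNA repair defect.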
# [16] = at 5.0 µM (retest, dose inferred, filed as 0.5)
# [17] = at 50.0 µM (retest, dose inferred, filed as 5.0)
smiles,measurement,setting,value
NC1CCCCC1N.Nc1c(N=Nc2ccc(-c3ccc(N=Nc4cc(S(=O)(=O)[O-])c5ccccc5c4N)cc3)cc2)cc(S(=O)(=O)[O-])c2ccccc12.[OH3+].[OH3+].[Pt+4],growth inhibition,[1]; at 1.2 µM,0%
same,growth inhibition,[1]; at 3.7 µM,4%
same,growth inhibition,[1]; at 11.0 µM,47%
same,growth inhibition,[1]; at 33.0 µM,80% (active)
same,growth inhibition,[1]; at 100.0 µM,65%
same,growth inhibition,[2]; at 1.2 µM,1%
same,growth inhibition,[2]; at 3.7 µM,-43%
same,growth inhibition,[2]; at 11.0 µM,26%
same,growth inhibition,[2]; at 33.0 µM,35%
same,growth inhibition,[2]; at 100.0 µM,92% (active)
same,growth inhibition,[3]; at 1.2 µM,-7%
same,growth inhibition,[3]; at 3.7 µM,13%
same,growth inhibition,[3]; at 11.0 µM,91% (active)
same,growth inhibition,[3]; at 33.0 µM,88% (active)
same,growth inhibition,[3]; at 100.0 µM,60%
same,growth inhibition,[4]; at 1.2 µM,1%
same,growth inhibition,[4]; at 3.7 µM,12%
same,growth inhibition,[4]; at 11.0 µM,90% (active)
same,growth inhibition,[4]; at 33.0 µM,94% (active)
same,growth inhibition,[4]; at 100.0 µM,84% (active)
same,growth inhibition,[5]; at 1.2 µM,2%
same,growth inhibition,[5]; at 3.7 µM,1%
same,growth inhibition,[5]; [16],1%
same,growth inhibition,[5]; at 11.0 µM,28%
same,growth inhibition,[5]; at 33.0 µM,89% (active)
same,growth inhibition,[5]; [17],83% (active)
same,growth inhibition,[5]; at 50.0 µM,86.7% (active)
same,growth inhibition,[5]; at 100.0 µM,70% (active)
same,growth inhibition,[6]; at 1.2 µM,0%
same,growth inhibition,[6]; at 3.7 µM,9%
same,growth inhibition,[6]; [16],88% (active)
same,growth inhibition,[6]; at 11.0 µM,66%
same,growth inhibition,[6]; at 33.0 µM,92% (active)
same,growth inhibition,[6]; [17],84% (active)
same,growth inhibition,[6]; at 50.0 µM,80.9% (active)
same,growth inhibition,[6]; at 100.0 µM,77% (active)
same,growth inhibition,[7]; at 1.2 µM,2%
same,growth inhibition,[7]; at 3.7 µM,13%
same,growth inhibition,[7]; at 11.0 µM,85% (active)
same,growth inhibition,[7]; at 33.0 µM,94% (active)
same,growth inhibition,[7]; at 100.0 µM,81% (active)
same,growth inhibition,[8]; [16],38%
same,growth inhibition,[8]; [17],89% (active)
same,growth inhibition,[8]; at 50.0 µM,84.9% (active)
same,growth inhibition,[9]; at 1.2 µM,1%
same,growth inhibition,[9]; at 3.7 µM,-1%
same,growth inhibition,[9]; at 11.0 µM,22%
same,growth inhibition,[9]; at 33.0 µM,89% (active)
same,growth inhibition,[9]; at 100.0 µM,63%
same,growth inhibition,[10]; [16],66%
same,growth inhibition,[10]; [17],78% (active)
same,growth inhibition,[10]; at 50.0 µM,69.8%
same,growth inhibition,[11]; at 1.2 µM,-1%
same,growth inhibition,[11]; at 3.7 µM,-1%
same,growth inhibition,[11]; [16],91% (active)
same,growth inhibition,[11]; at 11.0 µM,54%
same,growth inhibition,[11]; at 33.0 µM,90% (active)
same,growth inhibition,[11]; [17],83% (active)
same,growth inhibition,[11]; at 50.0 µM,82.5% (active)
same,growth inhibition,[11]; at 100.0 µM,68%
same,growth inhibition,[12]; at 1.2 µM,-1%
same,growth inhibition,[12]; at 3.7 µM,7%
same,growth inhibition,[12]; at 11.0 µM,81% (active)
same,growth inhibition,[12]; at 33.0 µM,90% (active)
same,growth inhibition,[12]; at 100.0 µM,65%
same,growth inhibition,[13]; at 1.2 µM,4%
same,growth inhibition,[13]; at 3.7 µM,22%
same,growth inhibition,[13]; at 11.0 µM,95% (active)
same,growth inhibition,[13]; at 33.0 µM,93% (active)
same,growth inhibition,[13]; at 100.0 µM,80% (active)
same,growth inhibition,[14]; [16],77% (active)
same,growth inhibition,[14]; [17],78% (active)
same,growth inhibition,[14]; at 50.0 µM,85.2% (active)
same,growth inhibition,[15]; at 1.2 µM,1%
same,growth inhibition,[15]; at 3.7 µM,-2%
same,growth inhibition,[15]; at 11.0 µM,25%
same,growth inhibition,[15]; at 33.0 µM,88% (active)
same,growth inhibition,[15]; at 100.0 µM,71% (active)
